Source: PubChem
CYP2C9 inh: blocks human cytochrome P450 2C9; P11712; CYP2C9 Supersomes, luciferin-H conversion, luminescence; inhibition, % at 5 µM; 96,000 tested, 20% active; AID 777;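 active = blocking of liver enzyme CYP2C9 beyond about 50% at 5 µM, limit read from the data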
CYP2C19 act: activators of human cytochrome P450 2C19; P33261; recombinant CYP2C19, luciferin-H EGE luminescence; hits give high values; 0 = fully inhibited enzyme, 1 = untreated enzyme; activation factor at 5 µM; 96,000 tested, under 10 active;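 active = activation factor of at least 2 at 5 µM in the primary screen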;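 note: 0 = wells with 2.5 mM tranylcypromine and 1 = vehicle-only wells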
CYP2C19 inh: inhibitors of human CYP2C19; P33261; CYP2C19 Supersomes, luciferin-H EGE luminescence, 30 min; inhibition, % at 5 µM; 96,000 tested, 21% active;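 active = CYP2C19 inhibition above a set limit at 5 µM in the primary screen, cut at about 50% in these data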;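 note: plate controls were negative control wells for no effect and 2.5 mM tranylcypromine positive control for full effect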
CYP2C9 act: CYP2C9 (human) activation. recombinant CYP2C9, luciferin-H conversion, luminescence; hits give high values; factor 1 = untreated enzyme, 0 = blocked. activation factor at 5 µM. AID 1024. P11712. 96,000 tested, 1.4% active;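 active = activation factor of 2 or more for CYP2C9 at a 5 µM dose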;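 note: 0 = sulfaphenazole-blocked wells and 1 = vehicle-only wells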
PLAP act: human PLAP activation; P05187; purified PLAP enzyme, luminescent substrate read-out; hits give high values; activation fold at 20 µM; 96,000 tested, 1.2% active; AID 696; in the data active = activation fold above about 2
Target sequence (P05187 whole entry, looked up): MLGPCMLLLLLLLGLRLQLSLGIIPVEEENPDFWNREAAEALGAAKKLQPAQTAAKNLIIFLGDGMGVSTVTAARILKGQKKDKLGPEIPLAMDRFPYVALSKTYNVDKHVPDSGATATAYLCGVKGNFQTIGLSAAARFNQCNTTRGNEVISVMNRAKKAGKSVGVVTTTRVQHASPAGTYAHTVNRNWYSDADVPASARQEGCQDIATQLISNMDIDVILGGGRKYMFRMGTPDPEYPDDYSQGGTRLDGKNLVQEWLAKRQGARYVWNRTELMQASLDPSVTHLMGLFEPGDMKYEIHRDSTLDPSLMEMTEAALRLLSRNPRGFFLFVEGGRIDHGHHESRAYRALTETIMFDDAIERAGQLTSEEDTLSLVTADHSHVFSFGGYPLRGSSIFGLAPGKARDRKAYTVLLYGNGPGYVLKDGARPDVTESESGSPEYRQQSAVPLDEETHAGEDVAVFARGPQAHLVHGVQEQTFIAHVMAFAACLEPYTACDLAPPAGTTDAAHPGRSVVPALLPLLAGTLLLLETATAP
* = called active by the depositor. The list is not random: actives were taken first. Their share in the collection is about 31%.

`CC(=O)Nc1ccc(S(=O)(=O)NNC(=O)c2cc3c4ccccc4n(C)c3s2)cc1` gave CYP2C9 inh -3, CYP2C19 act 1, CYP2C19 inh -1, CYP2C9 act 1 and PLAP act 0.9.
Screening CSc1ccc(S(=O)(=O)NCCOc2ccccc2C)cc1 returned CYP2C9 inh -16, CYP2C19 act 0.4, CYP2C19 inh 63*, CYP2C9 act 1.2 and PLAP act 0.9.
c1ccc2c(c1)oc1c(N3CCN(Cc4ccc5c(c4)OCO5)CC3)ncnc12 was read as CYP2C9 inh 86*, CYP2C19 act 0.2, CYP2C19 inh 82*, CYP2C9 act 0.1 and PLAP act 1.5.
For O=C(OCC(=O)N1CCCCCC1)c1n[nH]c(=O)c2ccccc12 the results were CYP2C9 inh -1, CYP2C19 act 0.8, CYP2C19 inh 17, CYP2C9 act 1 and PLAP act 1.1.
For Cc1cc2cc(C)c3nnc(SCC(=O)N4CCc5ccccc54)n3c2cc1C the results were CYP2C9 inh -3, CYP2C19 act 1.1, CYP2C19 inh -6, CYP2C9 act 1 and PLAP act 1.1.
Cc1ccccc1-c1nc(CS(=O)(=O)CC(=O)Nc2cc(F)ccc2F)c(C)o1 was read as CYP2C9 inh 15, CYP2C19 act 1.1, CYP2C19 inh -9, CYP2C9 act 0.9 and PLAP act 1.1.
O=C(CN1CCN(c2ccc(F)cc2)CC1)Nc1ccc(F)c(F)c1 was read as CYP2C9 inh 32, CYP2C19 act 0.7, CYP2C19 inh 31, CYP2C9 act 0.7 and PLAP act 1.
`CC(=O)c1c(C(C)=O)c(C)n(-c2nc(-c3cccs3)c(C)s2)c1C` gave CYP2C9 inh 47, CYP2C19 act 0.8, CYP2C19 inh 18, CYP2C9 act 0.5 and PLAP act 0.9.
CCC(OC(=O)c1cccs1)C(=O)NCc1ccco1 (stereo not given) was read as CYP2C9 inh 44, CYP2C19 act 0.2, CYP2C19 inh 83*, CYP2C9 act 0.6 and PLAP act 1.4.
Screening Cc1ccc2c(c1)N(CC(=O)O)C(=O)CO2 returned CYP2C9 inh -5, CYP2C19 act 0.9, CYP2C19 inh 5, CYP2C9 act 1 and PLAP act 0.9.
Screening Cc1cccc(-n2nc(C(=O)Nc3ccccc3)n3c(=O)cc(-c4ccccc4)nc23)c1 returned CYP2C9 inh 13, CYP2C19 act 0.9, CYP2C19 inh 6, CYP2C9 act 0.9 and PLAP act 1.1.
Screening CCN1C(=O)C(NC(C)=O)c2cc(Br)ccc21 (stereo not given) returned CYP2C9 inh -16, CYP2C19 act 1.1, CYP2C19 inh -14, CYP2C9 act 1.2 and PLAP act 1.3.
For COC(=O)[C@H](CCSC)NC(=O)NCCC1=CCCCC1 the results were CYP2C9 inh 36, CYP2C19 act 0.5, CYP2C19 inh 45, CYP2C9 act 0.6 and PLAP act 1.3.
Screening O=C(Nc1ccc2c(c1)OCCO2)C1CCN(C(=O)c2ccc(Br)cc2)CC1 returned CYP2C9 inh 85*, CYP2C19 act 0.5, CYP2C19 inh 48, CYP2C9 act 0.2 and PLAP act 1.1.
`COC(=O)Cc1[nH]nc2c1C1(C(=O)N(Cc3ccc(Cl)cc3)c3ccccc31)C(C#N)=C(N)O2` (stereo not given) gave CYP2C9 inh 36, CYP2C19 act 0.8, CYP2C19 inh 24, CYP2C9 act 0.6 and PLAP act 1.7.
For COC(=O)C1(C(O)C(=O)c2ccc(C)cc2C)CCCCC1 (stereo not given) the results were CYP2C9 inh 37, CYP2C19 act 0.4, CYP2C19 inh 64*, CYP2C9 act 0.6 and PLAP act 0.8.
`CCn1cc(Br)c(C(=O)Nc2cccc(Cl)c2)n1` gave CYP2C9 inh 66*, CYP2C19 act 0.1, CYP2C19 inh 94*, CYP2C9 act 0.3 and PLAP act 0.7.
`C=CCNC(=O)C1CC(=O)N(c2ccc(OCC(=O)Nc3ccc(OC)cc3)cc2)C1` (stereo not given) gave CYP2C9 inh 7, CYP2C19 act 1.2, CYP2C19 inh -16, CYP2C9 act 0.9 and PLAP act 1.2.
Screening O=C(COC(=O)C1COc2ccccc2O1)Nc1ccc2c(c1)CCC2 (stereo not given) returned CYP2C9 inh 18, CYP2C19 act 0.7, CYP2C19 inh 27, CYP2C9 act 0.8 and PLAP act 0.9.
Screening Cn1c(=O)c(=O)n(C)c2cc(S(=O)(=O)N3CCc4ccccc43)ccc21 returned CYP2C9 inh 54*, CYP2C19 act 0.9, CYP2C19 inh 15, CYP2C9 act 0.5 and PLAP act 0.8.
O=S(=O)(c1cccc(-c2csc(-c3ccccc3)n2)c1)N1CCOCC1 was read as CYP2C9 inh 61*, CYP2C19 act 0.5, CYP2C19 inh 47, CYP2C9 act 0.4 and PLAP act 1.5.
`COc1ccc(Oc2cc(C(F)(F)F)cnc2C(N)=O)cc1` gave CYP2C9 inh 36, CYP2C19 act 0.3, CYP2C19 inh 67*, CYP2C9 act 0.6 and PLAP act 0.9.
Screening C(=N\N1CCN(Cc2cccc3ccccc23)CC1)/c1ccco1 returned CYP2C9 inh -26, CYP2C19 act 0.5, CYP2C19 inh 50*, CYP2C9 act 1.3 and PLAP act 1.2.
Screening Cc1cc(NC(=O)CCC(=O)N(c2ccccc2)C2(C(=O)NC3CCCCC3)CCCC2)no1 returned CYP2C9 inh 24, CYP2C19 act 0.9, CYP2C19 inh 14, CYP2C9 act 0.8 and PLAP act 1.7.
For O=C(Nc1cc(N2CCOCC2)ncn1)Nc1cccc2ccccc12 the results were CYP2C9 inh -102, CYP2C19 act 0.9, CYP2C19 inh 13, CYP2C9 act 2* and PLAP act 0.9.
For CC1(C(=O)NCc2ccccc2)Oc2ccccc2NC1=O (stereo not given) the results were CYP2C9 inh 76*, CYP2C19 act 0.2, CYP2C19 inh 77*, CYP2C9 act 0.2 and PLAP act 0.8.
For CC(=O)NCCn1c(SCC(=O)c2ccc(Cl)cc2)nc2ccccc2c1=O the results were CYP2C9 inh 16, CYP2C19 act 0.7, CYP2C19 inh 30, CYP2C9 act 0.8 and PLAP act 1.
For Nc1nc(SCc2nnc(SCC(=O)O)n2-c2ccccc2)nc2sc3c(c12)CCCC3 the results were CYP2C9 inh 15, CYP2C19 act 1.2, CYP2C19 inh -15, CYP2C9 act 0.8 and PLAP act 1.6.
For CCCC(=O)N1c2ccccc2[C@@H](N(C(C)=O)c2ccccc2)C[C@H]1C the results were CYP2C9 inh 73*, CYP2C19 act 0.5, CYP2C19 inh 51*, CYP2C9 act 0.3 and PLAP act 1.8.
Screening CC1C(=O)C(C)C(c2cccs2)NC1c1cccs1 (stereo not given) returned CYP2C9 inh 15, CYP2C19 act 0.1, CYP2C19 inh 92*, CYP2C9 act 0.8 and PLAP act 0.8.
Cc1ccc(-n2[nH]c(C)c(C=Nc3ccc(C)cn3)c2=O)cc1 was read as CYP2C9 inh 42, CYP2C19 act 0.7, CYP2C19 inh 30, CYP2C9 act 0.6 and PLAP act 1.4.
